Test results taken from the OligoGym collection.

These sequences were tested against CNGB1 (assay: pooled miR-30 sensor sort-seq; sequence = guide strand). Details: shRNA.
Further: reference of the scale not given here.

Sequence	sensor-assay potency score (higher = more potent)
TTTCTCCAAACACAGATCCAGC	-1.37
TCGCATGTCCTTTTTGTCCGTA	-0.378
TTCTTGCACACATAGTCGTTGG	-0.837
TTTCTTCCGGAGTAACTTCTGA	-0.522
TAAGCTGGAACCACCTCTGTAC	0.05
TTCATGTACTTCACCGTGCTGT	0.284
TTGAACTTGCAGCAGAGCATGT	-0.734
TTGGGTTCATCTGTGCACCCTG	0.488
TACATCAGGTTGGTCAGCGGGT	-0.543

Each sequence was assayed against CNN2 in the same assay as above. Details: shRNA.

Sequence	sensor-assay potency score (higher = more potent)
TGGCTGGCACACTTGTTCGTGC	-1.46
TTTCTTTTGTGAATACTTCCTG	0.659
TGTCACACTTGTCGGTTCCCAG	-0.793
TCATAGAGATGCCTTCTCGTGC	-0.57
TTGGTATCATAGATGTGCCGCC	-0.285
TTCTTTTGTGAATACTTCCTGA	-0.256
TTGACTGGCAGCACTGAACGGG	-0.107
TAAGATAGTTCCATCCTTCAGG	-0.219
TATTTCACATTATCTCACGGAG	-0.296
TCATATTTGGACAGGAGCCGGT	-0.85
TTGGGGTCATATATCTGCCGGC	-0.73
TGTAGCTTGTTCATGAGTGTGC	0.544
TAGAGATGCCTTCTCGTGCCGT	-0.0875
TTGGACAGGAGCCGGTTCTTGA	-0.733
TCTGTTGGTCTGAAGGTCCTAG	0.303
TTGTCGGTTCCCAGCTTGGTAT	-1.75
TTGATGAAGTTGGACAGGTTTT	-0.865
TTGGACAGGTTTTCTAGCTGGT	0.325
TAGCTTGTTCATGAGTGTGCAT	-0.436
TAGCTGGTGCCAGTTCTGCATG	-1.58
TTGCGTTTGGTCCACAGTCGTA	-1.13
